V-ATPase pHluor = regulators of yeast V-ATPase proton pumping, primary screen, pHLuorin cytosolic pH fluorescence | S. cerevisiae | response, % at 10 µM | 350,000 compounds, 0.37% hits; in the data active = response mostly above about 7.3%, no sharp cut-off; inactive = mostly below about 5.4%; note: actives read high
HTR5A inv ctr = HTR5A inverse agonists in luminescence cell assay, primary screen, counter-screen for OPRM1-OPRD1 heterodimer inverse agonist project, full-deck HTS. AID 504634, 2011. 340,000 compounds, 0.083% hits. 5-hydroxytryptamine receptor 5A (Homo sapiens), P47898. HTR5A cell line, inverse agonism. inhibition, % at 9.3 µM; in the data active = inhibition mostly above about 23%, no sharp cut-off; inactive = mostly below about 18%;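 note: 0% = cells with DMSO and 100% = no-cell wells with DMSO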
Target sequence (P47898 whole entry, looked up): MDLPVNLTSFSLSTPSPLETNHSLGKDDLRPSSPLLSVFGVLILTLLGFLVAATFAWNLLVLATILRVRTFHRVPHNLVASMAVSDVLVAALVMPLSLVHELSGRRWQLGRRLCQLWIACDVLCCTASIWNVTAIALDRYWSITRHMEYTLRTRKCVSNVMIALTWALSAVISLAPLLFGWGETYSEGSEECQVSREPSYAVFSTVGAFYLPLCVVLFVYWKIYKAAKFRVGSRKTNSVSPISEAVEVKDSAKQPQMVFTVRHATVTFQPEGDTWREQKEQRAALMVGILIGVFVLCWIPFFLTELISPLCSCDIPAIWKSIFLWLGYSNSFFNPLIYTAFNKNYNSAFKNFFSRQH
HTR5A ag ctr = HTR5A agonists in luminescence cell assay, primary screen, counter-screen for OPRM1-OPRD1 heterodimer agonist project, full-deck HTS | AID 504692, 2011 | activation, % at 9.3 µM | 340,000 compounds, 0.61% hits | cell-based | 5-hydroxytryptamine receptor 5A (Homo sapiens), P47898; in the data active = activation mostly above about 9.5%, no sharp cut-off; inactive = mostly below about 7.6%;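 note: 0% = cells with vehicle only and 100% = reference agonist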
MIN6 prolif = inducers of MIN6 beta-cell proliferation, primary screen, ATP luminescence, uHTS; MIN6 cells proliferation, ATPlite luminescence, 48 h; cells starved in 0.2% serum; 100% = growth in 10% serum; AID 2380, 2010; proliferation, % at 10 µM; 330,000 compounds, 0.29% hits;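 active = compounds whose signal lies at least 3.5 SD above the mean of all wells on their plate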;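 note: 0% = DMSO-treated cells in low-serum medium and 100% = 10% serum control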
MOR-DOR ag-1 = agonists of OPRM1-OPRD1 heterodimerization, primary screen, cell-based, luminescence. Mu-type opioid receptor (Homo sapiens) + Delta-type opioid receptor (Homo sapiens), …. cells. activation, % at 9.3 µM. 340,000 compounds, 0.3% hits;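 note: 0% = vehicle-treated cells and 100% = reference agonist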
MOR-DOR inv ag = inverse agonists of MOR-DOR heterodimerization, primary screen, cell-based, luminescence; cell-based MOR-DOR heterodimer luminescence, inverse agonism; inhibition, % at 9.3 µM; 340,000 compounds, 0.21% hits; in the data active = inhibition above about 22%, passing the limit was not always enough;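 note: 0% = cells with DMSO and 100% = wells without cells with DMSO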
MOR-DOR ag-2 = OPRM1-OPRD1 heterodimerization promoters, counter-screen for HTR5A agonist project, cell-based, luminescence; shares compounds with HTR5A ag ctr; U2OS counter-screen cells, complementation luminescence, 3 h; activation, % at 9.3 µM; 800 compounds, 13% hits
HTR5A ag conf = HTR5A agonists, retest of hits, confirmation, cell-based, luminescence; shares compounds with HTR5A ag ctr; HTR5A agonist cell assay; activation, % at 9.3 µM; 800 compounds, 17% hits; AID 504915, 2011; in the data active = activation above about 17%;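 note: 0% = cells with vehicle only and 100% = full reference agonist response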
* = called active by the depositor; / = not tested or not shown. Hits are enriched below; roughly 1.7% of the tested compounds scored in any of these assays. Cut-off read from the data, not from the text of the source, unless noted: active = activation above about 18%; inactive = the rest.

SMILES | V-ATPase pHluor | HTR5A inv ctr | HTR5A ag ctr | MIN6 prolif | MOR-DOR ag-1 | MOR-DOR inv ag | MOR-DOR ag-2 | HTR5A ag conf
CC[C@H](C)[C@@H]1NC(=O)c2cc([N+](=O)[O-])cc(F)c2NCCCC[C@@H](C(N)=O)NC(=O)[C@H](CC(N)=O)NC1=O | -2.3 | -20.8 | 7.1 | -4.2 | -1.4 | 7.9 | / | /
CCN(CC)CCCNc1ccc(-c2nnc(-c3ccc(OCC(C)C)cc3)o2)cn1 | 4.1 | -48.7 | 18.2* | -5.9 | 0.1 | -0.8 | 10.2 | 1.4
CCOC(=O)c1cc(C(=O)c2cccs2)n2ccc(C(C)=O)cc12 | -3.1 | -55.0 | 19.9* | -3.3 | -2.6 | 14.5 | 3.1 | -2.0
NC(=O)C1CCN(CC(=O)Nc2nc(-c3ccccc3)cs2)CC1 | -0.3 | 6.8 | -1.8 | 1.4 | -2.0 | 9.3 | / | /
COc1ccc(OCCC(=O)Nc2cc3c(cc2C(=O)O)OCCCO3)cc1 | 0.6 | -72.2 | 15.4* | -0.1 | -0.4 | 2.3 | -1.1 | -0.9
CC1=C(C(=O)N2CCOCC2)CC(CC(=O)NCCCCc2ccccc2)C(=O)N1Cc1ccc(F)cc1 (stereo not drawn) | -0.6 | / | / | / | / | / | / | /
CCOc1cccc(N2CCN(CCNC(=O)Nc3ccc(C)cc3)CC2)c1C | 7.1 | -52.4 | 15.4* | -4.2 | 1.6 | -7.5 | 5.9 | 20.2*
COc1ccc(C(=O)Nn2c(CCC(=O)O)ccc2-c2ccc(C)cc2)cc1OC | 0.1 | 7.0 | -2.7 | -1.4 | -2.8 | 16.0 | / | /
COc1ccc([C@@H]2C[C@@H](c3ccccc3)Oc3c(C)ccc(C(C)C)c32)cc1 | / | / | / | -8.2 | / | / | / | /
CN1c2ccsc2C(O)=C(C(=S)Nc2ccc(F)c(Cl)c2)S1(=O)=O | -3.1 | -5.9 | -4.0 | -3.5 | 0.0 | 0.2 | / | /
Cc1nn(Cc2ccccc2)c(Cl)c1C(=O)OCC#N | -0.6 | -11.1 | 4.0 | 1.0 | -0.6 | 3.2 | / | /
Cc1ccc(NC(=O)C2CCN(c3ncnc4sc(C)c(C)c34)CC2)cc1S(=O)(=O)N(C)C | -1.4 | -53.7 | 19.5* | -2.3 | 1.5 | -9.5 | -2.1 | -1.8
Cc1nc(NC(=O)CSc2ccc(-c3nc4ccccc4[nH]3)cn2)sc1C | 5.0 | -20.9 | 17.5* | -2.7 | 6.2 | -42.0 | 2.6 | 3.2
C/C(=N\NC(=O)c1ccccc1O)c1ccc(Br)s1 | 3.1 | -54.0 | 14.8* | -1.2 | -3.8 | 19.9 | 0.2 | 27.9*
CCc1ccc(OCc2ccc(C(=O)NCc3ccccn3)o2)cc1 | 2.4 | 0.1 | -6.2 | -2.9 | -0.5 | 2.9 | / | /
OC1OC[C@@H](O)[C@H](O)[C@H]1O (stereo partly drawn) | / | / | / | 0.6 | / | / | / | /
CN1CCN(CC(=O)n2c3c(c4ccccc42)CCCC3)CC1 | -0.9 | -17.2 | 6.5 | -2.1 | 2.7 | -16.7 | / | /
Oc1ccc(-c2csc(-c3c[nH]c4ccccc34)n2)c(O)c1 | -1.4 | -55.4 | 27.5* | -1.1 | 7.1 | -36.1 | 6.2 | 26.2*
C=CCN(C/C(=N\O)c1sc(C(=O)OCC)nc1C)c1cccc(Br)c1 | 1.0 | -58.6 | 21.8* | -8.1 | 7.5 | -43.7 | 7.6 | 2.1
CCOC(=O)c1ccc(NS(=O)(=O)c2cc(-c3nnnn3CC)ccc2OC)cc1 | -1.6 | -41.0 | 15.7* | -2.5 | 2.4 | -11.7 | 19.6* | 0.4
Cc1ccccc1C(=O)NC(=S)Nc1ccc(S(=O)(=O)N2CCN(C)CC2)cc1 | 0.7 | 26.6 | 2.4 | -1.1 | -3.3 | 14.6 | / | /
CN(C(=O)c1cccc(NC(=O)Cc2ccc(NC(=O)C3CCN(C(=O)C4CCCCC4)CC3)cc2)c1)C1CCCC1 | -0.2 | -6.9 | 1.8 | / | -1.0 | 4.8 | / | /
O=c1[nH]c(C2CCN(S(=O)(=O)c3ccccc3C(F)(F)F)CC2)nc2c1nnn2Cc1ccccc1 | 0.0 | -46.6 | 15.7* | -7.5 | 2.6 | -21.2 | -0.1 | 4.7
Cc1cccc(C(=O)Nc2sc(C)c(-c3ccccc3)c2C#N)c1 | -8.1 | -22.2 | 16.8* | -3.3 | 6.7 | -39.7 | 2.0 | 3.1
CC(=O)N1CCc2c(sc(NC(=O)C3CC3)c2-c2nc3ccccc3s2)C1 | 1.4 | -47.1 | 16.1* | -5.9 | -1.9 | 10.9 | 2.3 | 0.6
SMILES | V-ATPase pHluor | HTR5A inv ctr | HTR5A ag ctr | MIN6 prolif | MOR-DOR ag-1 | MOR-DOR inv ag | MOR-DOR ag-2 | HTR5A ag conf
N#C/C(=C\c1cn(-c2ccccc2)nc1-c1cccnc1)c1nnc2n1CCCCC2 | -0.9 | -18.5 | 7.3 | -1.3 | -2.5 | 13.6 | / | /
Oc1c(Br)cc(Br)cc1CNc1cccc2cccnc12 | -0.2 | -1.1 | 15.9* | -4.0 | 6.8 | -34.9 | 12.9 | -3.4
C(=N\Nc1nc2ccccc2[nH]1)/c1c[nH]c2ccccc12 | 0.6 | -8.9 | 3.4 | -3.6 | 3.2 | -19.2 | / | /
CC(OC(=O)c1ccc(Cl)nc1)C(=O)Nc1ccc2c(c1)OCO2 (stereo not drawn) | -3.5 | -53.1 | 19.1* | -1.3 | -2.9 | 11.9 | 1.1 | 2.2
O=C(NCCc1c[nH]c2ccccc12)C(=O)NCC1OCCCN1S(=O)(=O)c1ccccc1 (stereo not drawn) | -0.2 | -177.3 | 48.5* | -3.1 | -1.1 | 5.6 | 4.0 | 46.5*
O=C(NCCc1cnc[nH]1)Nc1cccc(C(F)(F)F)c1 | 2.1 | -20.6 | 17.2* | -1.5 | 2.1 | -10.5 | -0.5 | 11.8
Cc1cccc2sc(NNC(=O)c3ccc(S(=O)(=O)N4CCCC(C)C4)cc3)nc12 (stereo not drawn) | 10.2* | -41.6 | 16.7* | / | 12.7 | -74.8 | 8.1 | 2.6
Cc1ccccc1N(CC(=O)Nc1ccc(F)cc1)S(C)(=O)=O | -4.0 | -6.9 | 2.0 | 0.3 | -0.2 | 1.0 | / | /
COc1ccc(CN2C3CCCC2CC(NC(=O)Nc2cccc(C)c2)C3)cc1 (stereo not drawn) | 0.1 | 17.3 | 16.6* | -3.6 | 0.0 | -0.3 | 1.3 | 7.2
C=C(C)COc1ccc2c(C)c(CCC(=O)NC3CC3)c(=O)oc2c1 | 2.4 | -24.6 | 4.3 | -2.0 | -1.5 | 7.7 | / | /
CCn1c(=O)c(C(=O)Nc2ncccc2C)c(O)c2ccccc21 | -0.8 | -42.5 | 16.3* | -5.3 | -1.4 | 7.3 | 2.5 | 10.0
NC(=O)c1cc([N+](=O)[O-])ccc1NCc1ccc(O)cc1 | 4.8 | -17.1 | -4.4 | 6.9 | -0.4 | 2.2 | / | /
CC1=NN(c2ccc(C)c(C)c2)C(=O)/C1=C\C=C\c1ccc([N+](=O)[O-])o1 | 0.2 | 19.5 | 16.2* | -6.8 | 13.8 | -75.2 | 16.3 | 2.4

High-throughput results from PubChem BioAssay.
